Measured values as given in PubChem BioAssay AID1159580 (chemical genetic matrix, 2015).
The whole screen tested about 5,500 compounds, of which about 2,000 (36%) were called active. Roughly 18% stayed inconclusive and do not appear here. Cut-off read from the data, not from the text of the source: active = normalized growth mostly below about 0.91 (no sharp cut-off); inconclusive = no clear call, values can overlap the other calls; inactive = mostly above about 0.92. This is one part of the list.

Assay: chemical genetic growth profiling, strain panel (AID 1159580);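 note: tested at 20 µM; growth read once vehicle control cultures reached saturation at 30 °C; 1 = growth at the plate median or of vehicle wells; lower values mean less growth of the strain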
Conditions: growth OD

Measured: normalized growth

O=C(O)c1cc(O)ccc1O
inactive: S. cerevisiae deletion strains, locus YAL013W, strain DEP1, hits give low values 0.986 | S. cerevisiae deletion strains, locus YBR021W, strain FUR4, hits give low values 0.948 | S. cerevisiae deletion strains, locus YBR229C, strain ROT2, hits give low values 0.992 | S. cerevisiae deletion strains, locus YCL029C, strain bik1, hits give low values 0.994 | S. cerevisiae deletion strains, locus YDL035C, strain GPR1, hits give low values 0.995 | S. cerevisiae deletion strains, locus YDL074C, strain BRE1, hits give low values 0.978 | S. cerevisiae deletion strains, locus YDL101C, strain DUN1, hits give low values 0.999 | S. cerevisiae deletion strains, locus YDL185W, strain tfp1, hits give low values 1 | S. cerevisiae deletion strains, locus YDL192W, strain arf1, hits give low values 0.993 | S. cerevisiae deletion strains, locus YDR101C, strain arx1, hits give low values 0.965 | S. cerevisiae deletion strains, locus YDR150W, strain NUM1, hits give low values 0.993 | S. cerevisiae deletion strains, locus YDR162C, strain NBP2, hits give low values 1.01 | S. cerevisiae deletion strains, locus YDR318W, strain mcm21, hits give low values 1.01 | S. cerevisiae deletion strains, locus YDR388W, hits give low values 0.989 | S. cerevisiae deletion strains, locus YDR502C, strain sam2, hits give low values 0.989 | S. cerevisiae deletion strains, locus YEL061C, strain CIN8, hits give low values 0.998 | S. cerevisiae deletion strains, locus YER110C, hits give low values 0.981 | S. cerevisiae deletion strains, locus YER155C, strain BEM2, hits give low values 0.996 | S. cerevisiae deletion strains, locus YER167W, strain BCK2, hits give low values 0.988 | S. cerevisiae deletion strains, locus YGL078C, strain dbp3, hits give low values 0.988 | S. cerevisiae deletion strains, locus YGL086W, strain mad1, hits give low values 0.975 | S. cerevisiae deletion strains, locus YGL248W, strain PDE1, hits give low values 1.02 | S. cerevisiae deletion strains, locus YGR078C, strain PAC10, hits give low values 1.02 | S. cerevisiae deletion strains, locus YGR135W, strain pre9, hits give low values 1.01 | S. cerevisiae deletion strains, locus YGR252W, strain gcn5, hits give low values 1.12 | S. cerevisiae deletion strains, locus YHR030C, strain SLT2, hits give low values 0.989 | S. cerevisiae deletion strains, locus YHR079C, strain IRE1 (second series), hits give low values 0.986 | S. cerevisiae deletion strains, locus YHR094C, strain hxt1, hits give low values 0.99 | S. cerevisiae deletion strains, locus YHR129C, strain ARP1, hits give low values 0.994 | S. cerevisiae deletion strains, locus YHR200W, strain rpn10, hits give low values 0.989 | S. cerevisiae deletion strains, locus YIL066C, strain RNR3, hits give low values 0.985 | S. cerevisiae deletion strains, locus YIL073C, strain SPO22, hits give low values 0.976 | S. cerevisiae deletion strains, locus YIL125W, strain kgd1, hits give low values 0.987 | S. cerevisiae deletion strains, locus YIR030C, strain dcg1, hits give low values 1 | S. cerevisiae deletion strains, locus YJL095W, strain BCK1, hits give low values 1.03 | S. cerevisiae deletion strains, locus YJL134W, strain LCB3, hits give low values 0.984 | S. cerevisiae deletion strains, locus YJL168C, strain set2, hits give low values 0.998 | S. cerevisiae deletion strains, locus YJL187C, strain SWE1 (second series), hits give low values 1.01 | S. cerevisiae deletion strains, locus YJR043C, strain POL32, hits give low values 1.01 | S. cerevisiae deletion strains, locus YKL009W, strain mrt4, hits give low values 0.964 | S. cerevisiae deletion strains, locus YKL068W, hits give low values 0.992 | S. cerevisiae deletion strains, locus YKL085W, strain MDH1 (second series), hits give low values 1 | S. cerevisiae deletion strains, locus YKL085W, strain MDH1, hits give low values 1 | S. cerevisiae deletion strains, locus YKL190W, strain CNB1, hits give low values 0.997 | S. cerevisiae deletion strains, locus YKR001C, strain vps1, hits give low values 0.985 | S. cerevisiae deletion strains, locus YLR039C, strain RIC1, hits give low values 1.05 | S. cerevisiae deletion strains, locus YLR058C, strain SHM2, hits give low values 1 | S. cerevisiae deletion strains, locus YLR102C, strain apc9, hits give low values 0.987 | S. cerevisiae deletion strains, locus YLR262C, strain YPT6, hits give low values 1.05 | S. cerevisiae deletion strains, locus YLR268W, strain sec22, hits give low values 0.986 | S. cerevisiae deletion strains, locus YLR330W, strain CHS5, hits give low values 0.991 | S. cerevisiae deletion strains, locus YLR342W, strain FKS1 (second series), hits give low values 0.95 | S. cerevisiae deletion strains, locus YLR371W, strain rom2, hits give low values 0.989 | S. cerevisiae deletion strains, locus YLR418C, strain cdc73, hits give low values 1.05 | S. cerevisiae deletion strains, locus YML016C, strain PPZ1, hits give low values 0.995 | S. cerevisiae deletion strains, locus YML032C, strain rad52, hits give low values 1.01 | S. cerevisiae deletion strains, locus YML124C, strain tub3, hits give low values 1 | S. cerevisiae deletion strains, locus YMR078C, strain ctf18, hits give low values 0.992 | S. cerevisiae deletion strains, locus YMR223W, strain ubp8, hits give low values 1.04 | S. cerevisiae deletion strains, locus YMR307W, strain GAS1, hits give low values 1.07 | S. cerevisiae deletion strains, locus YNL067W, strain RPL9B, hits give low values 1.01 | S. cerevisiae deletion strains, locus YNL153C, strain GIM3, hits give low values 1.02 | S. cerevisiae deletion strains, locus YNL233W, strain BNI4, hits give low values 1 | S. cerevisiae deletion strains, locus YNL250W, strain rad50, hits give low values 0.976 | S. cerevisiae deletion strains, locus YNL271C, strain bni1, hits give low values 0.994 | S. cerevisiae deletion strains, locus YNL298W, strain CLA4, hits give low values 0.994 | S. cerevisiae deletion strains, locus YNL307C, strain MCK1, hits give low values 0.98 | S. cerevisiae deletion strains, locus YNL322C, strain KRE1, hits give low values 1 | S. cerevisiae deletion strains, locus YNR052C, strain pop2, hits give low values 1 | S. cerevisiae deletion strains, locus YOL012C, strain htz1 1.12 | S. cerevisiae deletion strains, locus YOL147C, strain pex11, hits give low values 0.99 | S. cerevisiae deletion strains, locus YOR061W, strain CKA2, hits give low values 0.996 | S. cerevisiae deletion strains, locus YOR069W, strain VPS5, hits give low values 0.987 | S. cerevisiae deletion strains, locus YOR136W, strain idh2, hits give low values 0.995 | S. cerevisiae deletion strains, locus YOR144C, strain elg1, hits give low values 0.989 | S. cerevisiae deletion strains, locus YOR184W, strain ser1, hits give low values 1 | S. cerevisiae deletion strains, locus YOR316C, strain cot1, hits give low values 0.985 | S. cerevisiae deletion strains, locus YPL241C, strain CIN2, hits give low values 1 | S. cerevisiae deletion strains, locus YPR119W, strain clb2, hits give low values 0.994 | S. cerevisiae deletion strains, locus YPR141C, strain kar3, hits give low values 0.981 | S. cerevisiae deletion strains, locus YPR163C, strain tif3, hits give low values 0.999 | S. cerevisiae deletion strains, locus YPR167C, strain met16, hits give low values 1.01 | S. cerevisiae deletion strains, strain wtn01, hits give low values 0.943 | S. cerevisiae strains, strain wild type, hits give low values 0.994
